# Measured values taken from the supplement of paper PMC10849652.
# Targets with a hit are over-represented here; the source holds about 7,900 in all. About 0.6% of all pairs of compound and target were hits. Values without a mark were called inactive.
# Assays:
# Experiment in all cases: log2 fold change, soluble protein after heating vs DMSO (PISA); higher = thermal stabilisation; K562 cells, 10 uM, 30 min; active = over 0.2 and 3.5 SD of the protein, either way, in both replicates (recomputed)
# [1] = compound: CC1=C(C=C(C=C1)NC(=O)C2=CC(=CC=C2)C(C)(C)C#N)NC3=CC4=C(C=C3)N=CN(C4=O)C
# In short: (§1)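 K562 cells at 2×10^6 cells/mL were treated for 30 min with 10 μM compound, and aliquots were heated for 3 min over 48°C-58°C before pooling. Extraction used PBS with 0.5% NP-40 at 4°C, and soluble protein was the supernatant after 21,000xg for 90 min, measured by TMTpro 16plex LC-MS/MS with channel sums equalised. Thermal stability values, relative to control samples and from duplicates, are log2 fold changes.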
# [2] = compound: CC1=C(C=C(C=C1)NC(=O)C2=CC(=CC=C2)N(C)C)NC(=O)C3=CC=C(C=C3)O
# In short: as §1
# [3] = compound: CC1=CC=C(C=C1)SC2=C3C=C(SC3=CN=C2)C(=O)N
# In short: as §1
# [4] = compound: CC1=NC(=CC=C1)C2=C(N=C(N2)C(C)(C)C)C3=CC4=NC=CN=C4C=C3
# In short: as §1
# Nexturastat A = compound: CCCCN(Cc1ccc(C(=O)NO)cc1)C(=O)Nc1ccccc1 [Nexturastat A]
# In short: as §1
# vemurafenib = compound: CCCS(=O)(=O)Nc1ccc(F)c(C(=O)c2c[nH]c3ncc(-c4ccc(Cl)cc4)cc23)c1F [vemurafenib]
# In short: as §1
# [5] = compound: CCCS(=O)(=O)Nc1ccc(F)c(C(=O)c2c[nH]c3ncc(Cl)cc23)c1F
# In short: as §1
# [6] = compound: CCCc1cc(C)[nH]c(=O)c1CNC(=O)c1cc(-c2ccnc(N3CCN(C)CC3)c2)cc2c1cnn2C(C)C
# In short: as §1
# givinostat = compound: CCN(CC)Cc1ccc2cc(COC(=O)Nc3ccc(C(=O)NO)cc3)ccc2c1 [givinostat]
# In short: as §1
# barasertib = compound: CCN(CCCOc1ccc2c(Nc3cc(CC(=O)Nc4cccc(F)c4)[nH]n3)ncnc2c1)CCOP(=O)(O)O [barasertib]
# In short: as §1
# [7] = compound: CC[C@@H]1C(=O)N(C)c2cnc(Nc3ccc(C(=O)NC4CCN(C)CC4)cc3OC)nc2N1C1CCCC1
# In short: as §1
# volasertib = compound: CC[C@@H]1C(=O)N(C)c2cnc(Nc3ccc(C(=O)N[C@H]4CC[C@H](N5CCN(CC6CC6)CC5)CC4)cc3OC)nc2N1C(C)C [volasertib]
# In short: as §1
# [8] = compound: CC[C@H](C)N1C=C(C2=C(C=C(C=C21)C3=CN=C(C=C3)N4CCNCC4)C(=O)NCC5=C(C=C(NC5=O)C)C)C
# In short: as §1
# epoxomicin = compound: CC[C@H](C)[C@@H](C(=O)N[C@@H]([C@@H](C)O)C(=O)N[C@@H](CC(C)C)C(=O)[C@]1(CO1)C)NC(=O)[C@H]([C@@H](C)CC)N(C)C(=O)C [epoxomicin]
# In short: as §1
# [9] = compound: CCn1c(C(=O)N(C2CC2)C2CC2)cc2c3c(ncn3C)c(Nc3cc(C)n(C)n3)nc21
# In short: as §1
# [10] = compound: CCn1cc(-c2ccnc3[nH]c(-c4cccc(CN(C)C)c4)cc23)c(-c2ccc(NC(=O)N(C)C)cc2)n1
# In short: as §1
# [11] = compound: CN(C)CC(=O)Nc1ccc2[nH]c(=O)c3ccccc3c2c1
# In short: as §1
# rosiglitazone = compound: CN(CCOC1=CC=C(C=C1)C[C@H]2C(=O)NC(=O)S2)C3=CC=CC=N3 (racemic) [rosiglitazone]
# In short: as §1
# [12] = compound: CN1C2=C(C3=C1C(=O)N(N=C3)CC4=CC(=CC=C4)N)SC(=C2)S(=O)C
# In short: as §1
# [13] = compound: CN1CCC(CNc2ccc3ncc(-c4cccc(OC(F)(F)F)c4)n3n2)CC1
# In short: as §1
# UniProt O14796, sequence (O14796 whole entry, looked up): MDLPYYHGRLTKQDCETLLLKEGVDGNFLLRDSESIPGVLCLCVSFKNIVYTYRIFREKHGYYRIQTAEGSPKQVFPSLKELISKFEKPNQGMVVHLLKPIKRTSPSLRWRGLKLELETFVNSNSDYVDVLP
# UniProt Q86UA6, sequence (Q86UA6 whole entry, looked up): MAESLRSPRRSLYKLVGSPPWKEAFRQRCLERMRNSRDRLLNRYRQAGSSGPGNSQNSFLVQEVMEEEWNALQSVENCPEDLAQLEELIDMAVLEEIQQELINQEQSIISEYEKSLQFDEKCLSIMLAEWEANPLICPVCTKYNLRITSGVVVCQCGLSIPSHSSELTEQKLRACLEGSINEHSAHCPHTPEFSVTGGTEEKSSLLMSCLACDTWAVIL
# UniProt P06400, sequence (P06400 whole entry, looked up): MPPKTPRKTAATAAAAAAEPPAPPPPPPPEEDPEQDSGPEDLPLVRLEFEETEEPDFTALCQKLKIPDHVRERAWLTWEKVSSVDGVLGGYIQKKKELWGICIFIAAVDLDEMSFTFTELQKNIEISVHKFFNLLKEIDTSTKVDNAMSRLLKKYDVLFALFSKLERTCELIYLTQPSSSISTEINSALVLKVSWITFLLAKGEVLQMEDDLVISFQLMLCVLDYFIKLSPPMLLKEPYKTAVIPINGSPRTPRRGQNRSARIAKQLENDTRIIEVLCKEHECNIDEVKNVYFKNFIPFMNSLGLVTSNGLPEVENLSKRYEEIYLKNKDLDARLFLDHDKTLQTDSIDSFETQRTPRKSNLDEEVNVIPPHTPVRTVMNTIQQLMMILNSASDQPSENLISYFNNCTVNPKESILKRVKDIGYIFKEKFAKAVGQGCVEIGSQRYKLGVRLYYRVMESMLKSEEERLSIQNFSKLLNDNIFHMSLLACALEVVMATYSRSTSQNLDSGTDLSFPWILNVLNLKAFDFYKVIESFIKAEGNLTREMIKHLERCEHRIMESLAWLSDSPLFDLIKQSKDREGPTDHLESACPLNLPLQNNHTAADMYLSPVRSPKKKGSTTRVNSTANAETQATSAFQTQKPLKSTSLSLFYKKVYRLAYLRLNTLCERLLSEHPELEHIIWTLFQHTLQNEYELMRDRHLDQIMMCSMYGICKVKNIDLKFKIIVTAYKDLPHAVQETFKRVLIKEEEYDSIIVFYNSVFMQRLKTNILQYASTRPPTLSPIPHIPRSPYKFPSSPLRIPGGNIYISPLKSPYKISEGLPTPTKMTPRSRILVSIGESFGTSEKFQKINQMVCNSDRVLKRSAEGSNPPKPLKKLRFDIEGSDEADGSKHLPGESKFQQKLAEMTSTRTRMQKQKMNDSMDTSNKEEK
# UniProt Q9NRX5, sequence (Q9NRX5 whole entry, looked up): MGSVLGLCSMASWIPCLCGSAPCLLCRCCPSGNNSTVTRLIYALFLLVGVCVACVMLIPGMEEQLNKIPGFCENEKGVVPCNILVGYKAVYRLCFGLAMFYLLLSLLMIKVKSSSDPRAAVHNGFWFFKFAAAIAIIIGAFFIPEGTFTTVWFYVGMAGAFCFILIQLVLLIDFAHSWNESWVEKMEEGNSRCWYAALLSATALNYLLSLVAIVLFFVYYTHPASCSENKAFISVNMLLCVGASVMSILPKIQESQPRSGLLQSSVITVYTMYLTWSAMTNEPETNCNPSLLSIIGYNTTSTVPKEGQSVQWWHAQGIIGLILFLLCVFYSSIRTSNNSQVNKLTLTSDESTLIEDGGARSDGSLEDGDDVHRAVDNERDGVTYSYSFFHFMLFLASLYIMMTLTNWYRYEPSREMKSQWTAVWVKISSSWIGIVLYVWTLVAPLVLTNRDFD
# UniProt P11233, sequence (P11233 whole entry, looked up): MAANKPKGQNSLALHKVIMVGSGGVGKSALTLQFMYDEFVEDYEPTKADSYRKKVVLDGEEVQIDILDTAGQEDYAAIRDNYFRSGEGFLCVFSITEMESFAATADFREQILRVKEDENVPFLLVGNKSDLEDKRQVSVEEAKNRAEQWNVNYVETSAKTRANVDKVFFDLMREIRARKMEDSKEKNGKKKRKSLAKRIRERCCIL
# UniProt P63208, sequence (P63208 whole entry, looked up): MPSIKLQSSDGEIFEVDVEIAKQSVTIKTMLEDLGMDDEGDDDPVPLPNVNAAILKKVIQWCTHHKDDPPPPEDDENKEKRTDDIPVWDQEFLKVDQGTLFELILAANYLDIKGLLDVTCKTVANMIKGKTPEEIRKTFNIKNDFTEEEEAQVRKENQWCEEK
# UniProt Q9Y3L5, sequence (Q9Y3L5 whole entry, looked up): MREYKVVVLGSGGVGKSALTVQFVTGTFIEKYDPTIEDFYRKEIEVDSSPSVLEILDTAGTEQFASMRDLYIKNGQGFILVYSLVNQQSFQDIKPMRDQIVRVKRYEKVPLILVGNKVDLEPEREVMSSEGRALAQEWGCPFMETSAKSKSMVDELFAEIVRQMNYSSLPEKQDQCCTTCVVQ
# UniProt Q8TC12, sequence (Q8TC12 whole entry, looked up): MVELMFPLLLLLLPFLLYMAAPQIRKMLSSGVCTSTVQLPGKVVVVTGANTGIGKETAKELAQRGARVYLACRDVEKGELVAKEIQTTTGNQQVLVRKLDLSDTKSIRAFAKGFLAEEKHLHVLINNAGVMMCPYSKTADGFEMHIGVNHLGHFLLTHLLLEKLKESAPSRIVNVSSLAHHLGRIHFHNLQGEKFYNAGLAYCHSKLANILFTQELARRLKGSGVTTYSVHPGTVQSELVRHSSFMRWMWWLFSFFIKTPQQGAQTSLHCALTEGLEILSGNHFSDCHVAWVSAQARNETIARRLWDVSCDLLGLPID
# UniProt P51812, sequence (P51812 whole entry, looked up): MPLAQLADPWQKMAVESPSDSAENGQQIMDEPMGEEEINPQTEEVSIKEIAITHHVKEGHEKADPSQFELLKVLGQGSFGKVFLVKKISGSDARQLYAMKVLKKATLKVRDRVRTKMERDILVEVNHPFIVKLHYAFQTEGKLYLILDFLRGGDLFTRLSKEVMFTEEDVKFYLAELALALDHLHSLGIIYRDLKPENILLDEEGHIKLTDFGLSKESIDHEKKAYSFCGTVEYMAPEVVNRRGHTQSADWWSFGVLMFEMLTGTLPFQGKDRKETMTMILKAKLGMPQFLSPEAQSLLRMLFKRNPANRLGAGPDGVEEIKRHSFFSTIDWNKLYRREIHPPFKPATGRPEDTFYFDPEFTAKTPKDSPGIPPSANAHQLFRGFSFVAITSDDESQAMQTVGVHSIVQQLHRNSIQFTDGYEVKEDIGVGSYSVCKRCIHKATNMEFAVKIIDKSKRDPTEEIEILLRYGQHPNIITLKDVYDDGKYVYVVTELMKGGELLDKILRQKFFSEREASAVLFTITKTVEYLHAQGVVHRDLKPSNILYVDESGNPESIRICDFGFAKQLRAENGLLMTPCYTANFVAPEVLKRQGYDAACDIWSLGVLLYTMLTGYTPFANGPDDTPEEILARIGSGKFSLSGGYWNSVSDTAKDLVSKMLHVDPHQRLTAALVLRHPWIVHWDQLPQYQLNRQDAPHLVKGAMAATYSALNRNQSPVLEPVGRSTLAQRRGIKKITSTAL
# UniProt Q96DM3, sequence (Q96DM3 whole entry, looked up): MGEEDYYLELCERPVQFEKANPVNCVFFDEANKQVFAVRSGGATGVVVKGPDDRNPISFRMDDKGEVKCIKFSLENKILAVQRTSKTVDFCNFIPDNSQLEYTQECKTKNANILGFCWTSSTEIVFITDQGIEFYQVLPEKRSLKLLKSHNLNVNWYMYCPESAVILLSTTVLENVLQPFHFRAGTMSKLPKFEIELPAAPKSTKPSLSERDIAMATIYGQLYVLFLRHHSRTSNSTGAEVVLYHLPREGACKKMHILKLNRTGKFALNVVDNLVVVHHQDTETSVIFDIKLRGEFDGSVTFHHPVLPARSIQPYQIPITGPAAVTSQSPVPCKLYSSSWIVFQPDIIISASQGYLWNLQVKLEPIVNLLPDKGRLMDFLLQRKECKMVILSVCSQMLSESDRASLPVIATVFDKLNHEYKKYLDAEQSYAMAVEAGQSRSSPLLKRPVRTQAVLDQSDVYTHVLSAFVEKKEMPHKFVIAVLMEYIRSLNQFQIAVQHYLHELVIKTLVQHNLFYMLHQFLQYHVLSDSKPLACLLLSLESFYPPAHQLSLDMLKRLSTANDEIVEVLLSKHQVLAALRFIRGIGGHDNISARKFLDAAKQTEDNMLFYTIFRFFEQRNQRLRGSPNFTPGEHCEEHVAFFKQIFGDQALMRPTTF
# UniProt Q5RL73, sequence (Q5RL73 whole entry, looked up): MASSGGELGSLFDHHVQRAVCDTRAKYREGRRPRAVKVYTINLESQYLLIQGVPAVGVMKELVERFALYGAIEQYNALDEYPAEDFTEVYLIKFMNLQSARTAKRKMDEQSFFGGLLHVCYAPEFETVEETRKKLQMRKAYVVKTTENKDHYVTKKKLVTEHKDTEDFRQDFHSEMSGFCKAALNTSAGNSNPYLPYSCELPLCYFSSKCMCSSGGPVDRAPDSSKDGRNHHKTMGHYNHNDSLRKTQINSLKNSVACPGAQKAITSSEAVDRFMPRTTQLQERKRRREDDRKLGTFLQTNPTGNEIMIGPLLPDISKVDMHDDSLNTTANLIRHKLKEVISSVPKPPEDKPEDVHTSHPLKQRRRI
# UniProt Q01196, sequence (Q01196 whole entry, looked up): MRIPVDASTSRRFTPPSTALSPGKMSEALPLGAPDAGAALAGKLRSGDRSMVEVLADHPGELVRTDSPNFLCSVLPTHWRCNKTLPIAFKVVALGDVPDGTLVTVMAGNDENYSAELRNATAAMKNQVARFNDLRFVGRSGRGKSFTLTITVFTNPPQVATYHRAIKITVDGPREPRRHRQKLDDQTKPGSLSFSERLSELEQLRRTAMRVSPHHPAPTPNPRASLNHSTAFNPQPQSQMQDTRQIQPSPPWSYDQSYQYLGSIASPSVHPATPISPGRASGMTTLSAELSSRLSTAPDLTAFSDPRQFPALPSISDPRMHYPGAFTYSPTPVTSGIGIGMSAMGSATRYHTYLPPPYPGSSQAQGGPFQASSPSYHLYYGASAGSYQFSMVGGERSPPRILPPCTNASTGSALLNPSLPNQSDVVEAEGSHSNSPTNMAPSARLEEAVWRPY
Target,log2 fold change [1],log2 fold change [2],log2 fold change [3],log2 fold change [4],log2 fold change (Nexturastat A),log2 fold change (vemurafenib),log2 fold change [5],log2 fold change [6],log2 fold change (givinostat),log2 fold change (barasertib),log2 fold change [7],log2 fold change (volasertib),log2 fold change [8],log2 fold change (epoxomicin),log2 fold change [9],log2 fold change [10],log2 fold change [11],log2 fold change (rosiglitazone),log2 fold change [12],log2 fold change [13]
RALA (UniProt P11233),-0.007,-0.006,0.02,0.132,0.021,-0.031,0.05,0.019,-0.002,-0.001,0.084,0.025,-0.044,-0.054,0.021,0.029,-0.029,-0.021,-0.115,0.434 (active)
SENP6 (UniProt Q9GZR1),-0.048,-0.006,0.037,-0.007,0.247,-0.028,-0.01,0.077,0.057,-0.026,-0.086,-0.07,-0.044,-0.039,0.029,-0.022,-0.017,0.004,-0.014,-0.038
RRP36 (UniProt Q96EU6),0.001,-0.168,-0.045,–,0.24,-0.117,0.002,0.136,0,-0.218,0.217,0.376,-0.028,-0.203,0.002,0.201,-0.114,-0.25,0.316,0.288
RUNX1 isoform 8 (UniProt Q01196),0.236,0.018,0.059,-0.045,-0.231,-0.026,0.046,0.088,0.076,-0.058,-0.331,-0.434 (active),0.086,-0.206,0.035,-0.089,0.06,0.032,-0.027,-0.102
RBM48 isoform 2 (UniProt Q5RL73),-0.708 (active),-0.13,-0.009,-0.007,0.04,–,-0.011,–,-0.03,-0.069,–,-0.003,0.002,0.003,0.13,0.078,–,0.006,–,0.114
"RAD50, A0A494C0Y7",-0.005,-0.03,-0.063,-0.041,–,0.045,0,-0.244,–,-0.171,0.077,-0.109,–,–,–,0.033,0.055,-0.001,0.097,0.04
RPAIN isoform 8 (UniProt Q86UA6),0.009,0.038,-0.098,0.136,-0.017,-0.062,0.042,–,–,0.029,–,-0.718 (active),–,-0.118,–,–,-0.076,-0.021,-0.044,–
RB1 (UniProt P06400),0.016,-0.011,0.034,0.003,-0.1,-0.01,-0.008,-0.026,-0.02,-0.004,0.018,0.034,0.016,0.041,-0.016,-0.05,0.008,0.009,-0.064,-0.265 (active)
RMC1 (UniProt Q96DM3),0.037,0.001,-0.051,0.024,-0.031,0.061,0.031,0.021,-0.013,0.039,-0.192,-0.416 (active),0.095,-0.025,-0.041,0.042,-0.023,0.005,-0.039,-0.146
RPS4X (UniProt P62701),0.019,0,-0.027,-0.055,0.214,-0.106,-0.08,0.213,0.021,-0.101,0.173,0.419,0.056,-0.22,0.032,0.108,-0.089,-0.086,0.177,0.148
RDH11 (UniProt Q8TC12),0.068,-0.054,0.019,-0.016,0.011,0.042,0.035,0.007,0.066,0.057,-0.213,-0.543 (active),0.015,0.045,-0.024,-0.072,0.037,-0.041,0.027,-0.466 (active)
SKP1 (UniProt P63208),0.095,0.048,0.094,0.017,-0.052,-0.036,0.008,-0.032,-0.05,-0.021,-0.012,-0.02,-0.027,0.034,0.035,-0.035,-0.019,-0.02,-0.126,0.244
RPS6KA3 (UniProt P51812),-0.072,-0.157,0.021,0.01,0.015,0.001,0.016,0.042,-0.227,0.06,–,-0.174,0.065,0.027,0.066,-0.049,0.016,0.052,-0.043,-0.192
RAP2C (UniProt Q9Y3L5),-0.064,0.052,-0.03,–,0,0.066,-0.13,-0.052,-0.044,-0.031,0.02,0.05,0.042,0.172,0.054,0.097,0.052,-0.045,-0.105,0.173
SERINC1 (UniProt Q9NRX5),0.044,-0.048,0.372,-0.021,0.053,-0.083,-0.018,-0.874 (active),0.05,0.002,0.001,0.025,-0.223,-0.034,0.019,–,-0.023,-0.051,-0.194,–
SH2D1B (UniProt O14796),-0.781,0.013,-0.01,-0.011,0.143,0.048,-0.135,-0.146,-0.028,–,-0.068,-0.029,0.095,0.168,0.092,-0.068,-0.025,–,0.235,-0.174
RUFY3 isoform 3 (UniProt Q7L099),-0.085,-0.068,0.016,0.038,–,-0.032,-0.011,-0.093,0.021,–,-0.135,-0.149,-0.071,–,-0.046,0.079,0.011,–,-0.015,-0.048
